# Source: the supplement of paper PMC10338343
# ± gives the standard deviation.
# Tested on: MILI (PIWIL2) piRISC loaded with piRNA #1 (26 nt)
# Test: pre-steady-state target cleavage rate (min^-1); guide: piRNA #1 5'p-UGAGGUAGUAGGUUGUAUAGUAUCCA; MIWI and MILI are mouse PIWI proteins and EfPiwi is from a freshwater sponge; tags in brackets are library labels; higher = faster piRNA-guided slicing of the target
# Details: auxiliary factor: 500 nM mouse GTSF1
# Method in brief: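 Active affinity-purified piRISC (1 nM) loaded with one synthetic guide was mixed with a transcribed, DNA-blocked target RNA library (0.1 nM), with or without 500 nM GTSF1 partner protein, in HEPES–potassium acetate buffer at 33 °C for 0–8 or 0–960 min. Uncleaved targets were sequenced, normalised to depth and to weakly complementary targets, and pooled across three trials, with k3 capped at 0.0001 min^-1. The pre-steady-state cleavage rate was determined with a burst-and-steady-state fit.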
row,Sequence,pre-steady-state target cleavage rate
1,GGAGACCUUACUAUACAACCUACUUGGAGA [g7:g22:cont:t1A],0.00375 ± 0.0034
2,GGAGACCUAUGAAUACAACAUACUACCUCA,0.00332 ± 0.0021
3,GGAGACCUAUCUAUACAACGUACUUCCUCA,0.0209 ± 0.0035
4,GGAGACCUAACAAUAGAACCUACUACCUCA,0.0656 ± 0.012
5,GGAGACCUAUGAUAUGUUGCUACUACCUCU [g2:g11:cont:t1U],< 0.0001
6,GGAGACCUAUCAAUACAUCCUACUACCUCA,0.109 ± 0.02
7,GGAGACCUAACAAUACAACCUACUAGCUCA,0.0462 ± 0.017
8,GGAGACCUAUGAUUACAACCUACUACCUUA,0.00425 ± 0.0023
9,GGAGACCUAUGUAUACAACCUACUAACCUCA,0.0935 ± 0.013
10,GGAGACCUAUCUAUUCAACCUACAACCUCA,0.0889 ± 0.011
11,GGAGACCUAACUAUACAACCUACUAGCACA,0.00779 ± 0.0065
12,GGAGACCUAUGAUAACAACCUAAUACCUCA,0.00414 ± 0.0023
13,GGAGUGGAUACUAUACAAGGAACUACCUCA,0.00353 ± 0.0018
14,GGAGACCUAUGAAUACAACCUACUACCUCC [g2:g18:cont:t1C],0.0111 ± 0.0027
15,GGAGACCAUACAAUACAACCUUCUACCUCA,0.012 ± 0.0035
16,GGAGACCUAUGUAUACAAGCUACAACCUCA,0.0946 ± 0.011
17,GGAGACGAUACUUUUCAACCUACUACCUCA,0.171 ± 0.011
18,GGAGACCUAUGUAUAAAACCUACUACCUCA,0.0488 ± 0.0094
19,GGAGUGGAUACUAUAGUACCUACUACCUCA,0.161 ± 0.012
20,GGAGACCUGACUAUACAACCUACUACCUCA,0.125 ± 0.028

row,Sequence,pre-steady-state target cleavage rate
1,GGAGACCUAUCUAUACAACCUACUACCUAA,0.0733 ± 0.0096
2,GGAGACCUAAGUAUACAACCUAGUACCUCA,0.0133 ± 0.0034
3,GGAGACCUAUGAUAUGUACUCUACUACCUCA,< 0.0001
4,GGAGACCUAUGAAUACAAGCUACUUCCUCA,0.0166 ± 0.0043
5,GGAGUGGAAUGUAUACAACCUACUACCUCA,0.0864 ± 0.0076
6,GGAGACCUUAGUAAACAACCUACUACCUCA,0.0245 ± 0.0059
7,GGAGACCUAUCUAUACAACCUACUACCCUCA,0.132 ± 0.015
8,GGAGACCUAUGUAUACAACCUACUGCCUCA,0.0511 ± 0.0081
9,GGAGACCUUACUAUACUACCUACUUCCUCA,0.119 ± 0.019
10,GGAGUGGAUAGUAUAGAACCUACUACCUCA,0.146 ± 0.013
11,GGAGACCUAUCAUACAACCUACUACCUCA,0.0591 ± 0.0093
12,GGAGACCUAUGAUAACAUCCUACAACCUCA,0.00633 ± 0.0025
13,GGAGACCUAAGUAUUCAACCUACUACCUCA,0.0617 ± 0.0092
14,GGAGACCUAUGAUAUCUAACCUACUACCUCA,0.00471 ± 0.0023
15,GGAGACCUAUGAUUUCAAGCUACUACCUCA,0.00713 ± 0.0026
16,GGAGACCUAUGAAUACAACCUACUAUCUCA,0.00527 ± 0.0017
17,GGAGACCUAUCAAUACAACCUACUACGUCA,0.0134 ± 0.0044
18,GGAGACGAUACAAUACAACGUACUACCUCA,0.0185 ± 0.0029
19,GGAGACCUUACUAUACAACCUACUCACCUCA,0.17 ± 0.018
20,GGAGACCUAUCUAACAACCUACUACCUCA,0.0222 ± 0.0049
